Data published in PubChem BioAssay (EPA / NIEHS).
The source made the active and inactive calls. Rule for the calls: active = hit-call score of the fitted dose curve at least 0.9, where 1 is the maximum; inactive = score below 0.9.

Assay: Tanguay_ZF_120hpf_MO24: Oregon State University Tanguay Lab 24 Hour Post-fertilization zebrafish Assay for Mortality (AID 2284389)
How it was run: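 Dechorionated wild-type zebrafish embryos, 1 per well, statically exposed from 6 hpf at 28C, 0.64% DMSO final. Mortality scored as binary present/absent at 24 hpf by brightfield microscopy, relative to DMSO.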

COC(=O)CCC(F)(F)C(F)(F)C(F)(F)C(F)(F)F
outcome: inactive

NC(=O)C(F)(F)C(F)(F)C(F)(F)C(F)(F)F
outcome: inactive

O=C(O)C(F)(F)C(F)(F)C(F)(F)C(F)(F)F
outcome: inactive

O=C(O)C(F)(OC(F)(F)C(F)(OC(F)(F)C(F)(F)C(F)(F)F)C(F)(F)F)C(F)(F)F (configuration not stated)
outcome: inactive

OCCCC(F)(F)C(F)(F)C(F)(F)F
outcome: inactive

OCC(F)(F)C(F)(F)C(F)(F)C(F)(F)C(F)(F)C(F)F
outcome: inactive

CCO[Si](CCC(F)(F)C(F)(F)C(F)(F)C(F)(F)C(F)(F)C(F)(F)F)(OCC)OCC
outcome: inactive

O=C(O)C(F)(F)C(F)(F)C(F)(F)C(F)(F)C(F)(F)C(F)(F)C(F)(F)C(F)(F)C(F)(F)C(F)(F)C(F)(F)C(F)(F)C(F)(F)F
outcome: inactive

C=CC(F)(F)C(F)(F)C(F)(F)C(F)(F)C(F)(F)C(F)(F)C(F)(F)C(F)(F)F
outcome: inactive

O=C(O)C=C(C(F)(F)F)C(F)(F)F
outcome: inactive

FC(F)(F)C(F)(F)C(F)(F)N(C(F)(F)C(F)(F)C(F)(F)F)C(F)(F)C(F)(F)C(F)(F)F
outcome: inactive

O=S(=O)(OCC(F)F)C(F)(F)F
outcome: inactive

CCCCCCCCC(F)(F)C(F)(F)C(F)(F)C(F)(F)C(F)(F)C(F)(F)F
outcome: inactive

O=C(O)C(F)(F)C(F)(F)C(F)(F)C(F)(F)C(F)(F)C(F)(F)C(F)(F)C(F)(F)C(F)(F)C(F)(F)C(F)(F)C(F)(F)F
outcome: inactive

FC(F)(F)C(F)(F)C(F)(F)C(F)(F)C(F)(F)C(F)(F)C(F)(F)I
outcome: inactive

FC1CC(F)(F)C(F)(F)C1(F)F (configuration not stated)
outcome: inactive

O=C(O)C(F)(F)C(F)(F)C(F)F
outcome: inactive

C=CC(=O)OCC(F)(F)C(F)(F)C(F)(F)C(F)(F)C(F)(F)C(F)(F)C(F)(F)F
outcome: inactive

FC(F)(F)C(F)(F)CNCC(F)(F)C(F)(F)F
outcome: inactive

FC(F)(F)C(F)(F)C(F)(F)C(F)(F)C(F)(F)C(F)(F)C(F)(F)Br
outcome: inactive

OCC(F)(F)C(F)(F)C(F)(F)C(F)(F)C(F)(F)C(F)(F)F
outcome: inactive

O=S(=O)(OCCOC(F)(F)F)C(F)(F)F
outcome: inactive
